# Test results from the supplement of paper PMC9023506.
# Where a name gives a salt, the structure may show the parent alone.
# System: Danio rerio larvae (5 dpf)
# Assay: optomotor response to blue moving lines, difference vs DMSO (percentage points (treated minus DMSO)); higher = more of the behaviour than the DMSO vehicle control
# Settings: 10 µM; exposure time: 3 h pre-incubation + 3 h imaging
# Protocol: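 5-dpf wild-type zebrafish larvae were imaged in 96-well plates. They were treated with 190 Tocris FDA-approved drugs at 10 µM (1 µl/ml DMSO) for 3 h before and 3 h during imaging at 28.5 °C, 48 larvae per drug. Automated image analysis gave % time moving and optomotor responses. Values are drug group mean minus DMSO vehicle mean (n=844), in percentage points, for 10 behaviours.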
row,Compound,optomotor response to blue moving lines
1,Cn1nnc2c(C(N)=O)ncn2c1=O [Temozolomide],3.81
2,O=C(O)c1cc(/N=N/c2ccc(S(=O)(=O)Nc3ccccn3)cc2)ccc1O [Sulfasalazine],-4.22
3,COc1ccc(C[C@@H](C)NC[C@H](O)c2ccc(O)c(NC=O)c2)cc1 [Arformoterol tartrate],-4.26
4,Cc1cn([C@H]2C=C[C@@H](CO)O2)c(=O)[nH]c1=O [Stavudine],10
5,CNC(=O)c1cc(Oc2ccc(NC(=O)Nc3ccc(Cl)c(C(F)(F)F)c3)cc2)ccn1 [Sorafenib],-18.5
6,CC(C)(C)NC(=O)[C@@H]1C[C@@H]2CCCC[C@@H]2CN1C[C@@H](O)[C@H](Cc1ccccc1)NC(=O)[C@H](CC(N)=O)NC(=O)c1ccc2ccccc2n1 [Saquinavir mesylate],-2.78
7,C[C@@H](O[C@H]1OCCN(Cc2n[nH]c(=O)[nH]2)[C@H]1c1ccc(F)cc1)c1cc(C(F)(F)F)cc(C(F)(F)F)c1 [Aprepitant],4.96
8,Nc1nc2[nH]cc(CCc3ccc(C(=O)N[C@@H](CCC(=O)O)C(=O)O)cc3)c2c(=O)[nH]1 [Pemetrexed],1.87
9,CN(C)CCc1c[nH]c2ccc(Cn3cncn3)cc12 [Rizatriptan benzoate],3.13
10,COc1c(C)c2c(c(O)c1C/C=C(\C)CCC(=O)OCCN1CCOCC1)C(=O)OC2 [Mycophenolate mofetil],16.8
11,C#C[C@]1(O)CC[C@H]2[C@@H]3CCC4=CC(=O)CC[C@@H]4[C@H]3CC[C@@]21CC [Levonorgestrel],19.5
12,COc1ccc(-c2ccc3cc(C(=O)O)ccc3c2)cc1C12CC3CC(CC(C3)C1)C2 [Adapalene],-1.19
13,CC(=O)Oc1ccccc1C(=O)O [Aspirin],2.57
14,CC(C)c1nc(CN(C)C(=O)N[C@H](C(=O)N[C@@H](Cc2ccccc2)C[C@H](O)[C@H](Cc2ccccc2)NC(=O)OCc2cncs2)C(C)C)cs1 [Ritonavir],-11.8
15,CCOc1cc(CC(=O)N[C@@H](CC(C)C)c2ccccc2N2CCCCC2)ccc1C(=O)O [Repaglinide],-2.55
16,Clc1ccc2nsnc2c1NC1=NCCN1 [Tizanidine hydrochloride],3.61
17,COCCCOc1cc(C[C@@H](C[C@H](N)[C@@H](O)C[C@H](C(=O)NCC(C)(C)C(N)=O)C(C)C)C(C)C)ccc1OC [Aliskiren hemifumarate],-5.15
18,C[C@H]1C[C@@H]2[C@H]([C@@H](O)C[C@@]3(C)[C@H]2CC[C@]3(O)C(=O)CO)[C@@]2(C)C=CC(=O)C=C12 [Methylprednisolone],10.6
19,Nc1ncn([C@@H]2O[C@H](CO)[C@@H](O)[C@H]2O)c(=O)n1 [5-Azacytidine],8.76
20,C[C@H]1O[C@H](O[C@H]2[C@H](O)[C@@H](O)[C@@H](O[C@H]3[C@H](O)[C@@H](O)C(O)O[C@@H]3CO)O[C@@H]2CO)[C@H](O)[C@@H](O)[C@@H]1N[C@H]1C=C(CO)[C@@H](O)[C@H](O)[C@H]1O (stereo not given in full) [Acarbose],15.5

row,Compound,optomotor response to blue moving lines
1,CC(C)C(=O)OCC(=O)[C@@]12O[C@H](C3CCCCC3)O[C@@H]1C[C@H]1[C@@H]3CCC4=CC(=O)C=C[C@]4(C)[C@H]3[C@@H](O)C[C@@]12C [Ciclesonide],-2.62
2,CN1CCC[C@@H]1Cc1c[nH]c2ccc(CCS(=O)(=O)c3ccccc3)cc12 [Eletriptan hydrobromide],5.86
3,N#C[C@@H]1C[C@@H]2C[C@@H]2N1C(=O)[C@@H](N)C12CC3CC(CC(O)(C3)C1)C2 [Saxagliptin hydrochloride],-7.01
4,Cc1c(-c2ccc(O)cc2)n(Cc2ccc(OCCN3CCCCCC3)cc2)c2ccc(O)cc12 [Bazedoxifene acetate],1.43
5,CN(C)CC/C=C1/c2ccccc2COc2ccc(CC(=O)O)cc21 [Olopatadine hydrochloride],-0.0571
6,CCCN(CCC)S(=O)(=O)c1ccc(C(=O)O)cc1 [Probenecid],2.07
7,CCCCC1=NC2(CCCC2)C(=O)N1Cc1ccc(-c2ccccc2-c2nnn[nH]2)cc1 [Irbesartan],-14
8,CC(C)(C(=O)c1cccnc1)c1cccnc1 [Metyrapone],-8.19
9,CN(C)CCc1c[nH]c2ccc(C[C@H]3COC(=O)N3)cc12 [Zolmitriptan],9.9
10,NC(=O)N1c2ccccc2C=Cc2ccccc21 [Carbamazepine],12.9
11,Cc1ccc(O)c([C@H](CCN(C(C)C)C(C)C)c2ccccc2)c1 [Tolterodine L-tartrate],7.18
12,CC1(C)O[C@@H]2[C@@H](CO[C@@]3(COS(N)(=O)=O)OC(C)(C)O[C@@H]23)O1 [Topiramate],-3.75
13,CCCCCOC(=O)Nc1nc(=O)n([C@@H]2O[C@H](C)[C@@H](O)[C@H]2O)cc1F [Capecitabine],16.5
14,COc1ccc(Cl)cc1C(=O)NCCc1ccc(S(=O)(=O)NC(=O)NC2CCCCC2)cc1 [Glibenclamide],1.29
15,Nc1ncn([C@H]2C[C@H](O)[C@@H](CO)O2)c(=O)n1 [Decitabine],-0.954
16,CC(=O)O[C@H]1C(=O)[C@@]2(C)[C@H]([C@H](OC(=O)c3ccccc3)[C@]3(O)C[C@H](OC(=O)[C@H](O)[C@@H](NC(=O)c4ccccc4)c4ccccc4)C(C)=C1C3(C)C)[C@]1(OC(C)=O)CO[C@@H]1C[C@@H]2O [Taxol],-0.599
17,CCCCc1nc(Cl)c(CO)n1Cc1ccc(-c2ccccc2-c2nnn[nH]2)cc1 [Losartan potassium],-6.92
18,CC(=O)O[C@]1(C(C)=O)CC[C@H]2[C@@H]3C=C(C)C4=CC(=O)CC[C@]4(C)[C@H]3CC[C@@]21C [Megestrol Acetate],-7.55
19,CCN(Cc1ccncc1)C(=O)C(CO)c1ccccc1 (stereo not given) [Tropicamide],0.00192
20,CN/C(=N\CCSCc1nc[nH]c1C)NC#N [Cimetidine],4.9
